Mm-Cpn inhibitor = M. maripaludis TRiC chaperonin inhibition. purified Mm-Cpn ATPase, ADP Transcreener TR-FRET. Potency, µM (series often up to 76.9 µM), hits mostly inhibitors. 330,000 tested, 0.031% active. AID 504842; also: nearly all actives have a fitted effect of over 80% in size
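Quantitative HTS used 25 nM Mm-CPN and 10 uM ATP in magnesium/KCl Tris buffer, pH 7.4, with 1 mM DTT. Hydrolysis ran 30 min at 37°C; ADP was read by HTRF.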
PLK1 PBD inh = blocks phosphopeptide binding to human PLK1 polo-box domain; P53350; Plk1 PBD binding of FITC phosphopeptide, fluorescence polarization; Potency, µM, usual class: inhibitors; 360,000 tested, 2.8% active; also: series mostly up to about 57 µM; nearly all actives have a fitted effect of over 65% in size
Target sequence (P53350 whole entry, looked up, the tested form may be a part): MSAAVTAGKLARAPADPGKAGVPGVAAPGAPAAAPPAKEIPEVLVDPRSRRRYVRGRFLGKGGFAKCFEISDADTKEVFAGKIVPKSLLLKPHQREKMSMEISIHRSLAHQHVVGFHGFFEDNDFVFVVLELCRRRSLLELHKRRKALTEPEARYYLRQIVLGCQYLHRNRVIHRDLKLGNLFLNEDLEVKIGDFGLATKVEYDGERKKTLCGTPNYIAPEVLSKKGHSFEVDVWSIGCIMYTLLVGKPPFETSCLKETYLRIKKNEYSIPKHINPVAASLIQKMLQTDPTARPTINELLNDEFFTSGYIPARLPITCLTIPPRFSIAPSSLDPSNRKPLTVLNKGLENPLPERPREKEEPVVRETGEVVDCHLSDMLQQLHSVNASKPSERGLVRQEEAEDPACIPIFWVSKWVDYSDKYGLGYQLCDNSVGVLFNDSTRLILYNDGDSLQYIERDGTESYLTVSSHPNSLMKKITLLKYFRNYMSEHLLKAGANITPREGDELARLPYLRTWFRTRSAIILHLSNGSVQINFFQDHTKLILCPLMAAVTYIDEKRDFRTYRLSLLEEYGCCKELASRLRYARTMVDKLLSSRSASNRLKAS
VDR inhibitor = vitamin D3 receptor (human) inhibition; VDR-SRC2-3 peptide fluorescence polarization, 2 h; Potency, µM, actives largely listed as inhibitors; 400,000 tested, 0.93% active
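Measured by FP: displacement of SRC2-3 coactivator peptide from VDR by library compounds, following a two-hour ambient incubation.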
CCT modulator = cytosolic chaperonin activity modulation; purified chaperonin ATPase assay, HTRF ADP detection, 30 min; activity change, % (test concentration not listed), hits read low; 360,000 tested, 0.3% active; in the data active = activity change below about -30%
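Enzyme 40 or 20 nM (batch-dependent) in Tris pH 7.4/KCl/MgCl2/DTT; cpd 76 uM single point; ATP 10 uM; 30 min 37 °C; Transcreener ADP HTRF detection, 30 min RT; ratio 665/615.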
G9a inh = blocks human histone lysine methyltransferase G9a; Q96KQ7; G9a H3K9 monomethylation, AlphaScreen, 2 h; Potency, µM (titrated, usually from 102 µM), actives largely listed as inhibitors; 350,000 tested, 8.8% active; AID 504332; also: nearly all actives have a fitted effect of over 75% in size
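Methyltransferase reactions run at room temperature for 2 h (20 nM enzyme, 500 nM biotin-H3K9 peptide, 20 uM SAM) after a 15 min compound preincubation; product detected by AlphaScreen beads and anti-H3K9me1 antibody.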
Sfp PPTase inh = Sfp phosphopantetheinyl transferase inhibition. Potency, µM, most hits filed as inhibitors. 310,000 tested, 3.5% active. Q9F4F7. Biochemical Sfp PPTase activity, qHTS;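 also: the enzyme is Sfp with the accession as filed and its product quenches rhodamine fluorescence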
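Fluorescence-quenching assay with 15 nM Sfp, 5 uM rhodamine-CoA and 12.5 uM BHQ-2-labelled ybbR peptide in pH 7.6 Hepes/MgCl2 buffer. Enzyme was pre-incubated with compound for 15 min at room temperature. Rate was taken from the 30-min fluorescence change (525/598 nm).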
VDR confirm = confirmation of human vitamin D receptor inhibitors. shares compounds with VDR inhibitor. VDR-coactivator inhibition assay, qHTS confirmation. Potency, µM, actives largely listed as inhibitors. 840 tested, 89% active. AID 602199
VDR FP fluor = VDR (human) coactivator binding inhibition, fluorescein polarization; shares compounds with VDR inhibitor; VDR-coactivator binding, fluorescein fluorescence polarization; Potency, µM (titrated, usually from 57.1 µM), most hits filed as inhibitors; 840 tested, 48% active
VDR bla = confirmation of human vitamin D receptor inhibitors in reporter cells; shares compounds with VDR inhibitor; VDR beta-lactamase reporter cells, FRET ratio; cells co-treated with VDR agonist LG190178; Potency, µM (doses to about 46.1 µM), usual class: inhibitors; 840 tested, 23% active
VDR viability = counter-screen for vitamin D receptor inhibitors: cytotoxicity; shares compounds with VDR inhibitor; cytotoxicity counter-screen, cell viability, qHTS; Potency, µM (doses to about 48.3 µM), usual class: cytotoxic; 840 tested, 18% active; AID 602204; also: nearly all actives have a fitted effect of over 75% in size
Numbers stand for hits; [ ] = dose if it differs, or a comment. In the library only some 10% were active in any assay of this set; here they are far more common. Unless noted, calls follow the shape of the dose curve; as a rule, active = well fitted curve in the direction sought with a large enough effect; inconclusive = small, poorly fitted or top-dose-only effect, or another doubt; inactive = no such curve, though single readings can be large; an effect the other way counts as inactive or inconclusive.

N#CCCn1c(=O)c(-c2ccc(Cl)cc2)nc2cnc(N3CCNCC3)nc21 was read as VDR inhibitor inactive, G9a inh inactive[0.501 µM] and Sfp PPTase inh inactive.
CCOc1ccccc1CNS(=O)(=O)c1cc2c(cc1C)NC(=O)CO2 was read as VDR inhibitor inactive and G9a inh inactive.
`Cc1cc(C(=O)CSc2nncn2C)c(C)n1-c1ccccc1` gave Mm-Cpn inhibitor inactive, PLK1 PBD inh inactive, VDR inhibitor inactive, CCT modulator inactive, G9a inh inactive and Sfp PPTase inh inactive.
For CC(C)CCN1CCc2nc(-c3ccccc3)c3c(c2C1)COC(C)C3 (stereo not given) the results were Sfp PPTase inh inactive.
COc1cc(OC)c(NC(=O)C(CC(C)C)N2Cc3ccccc3C2=O)cc1Cl (stereo not given) was read as VDR inhibitor inactive and G9a inh inconclusive.
`COc1ccc(N2CCN(C(=O)c3nn(C)c4c3CSc3ccccc3-4)CC2)cc1` gave VDR inhibitor inactive and G9a inh inactive.
`Cc1ccc(S(=O)(=O)NNC(=O)c2cnn(-c3ccc(Cl)cc3)c2C(F)(F)F)cc1` gave Mm-Cpn inhibitor inactive, PLK1 PBD inh inactive, VDR inhibitor inactive, CCT modulator inactive, G9a inh 56µM and Sfp PPTase inh inactive.
`Cc1ccc(C(=O)c2c(C)oc3c2C(=O)C(=O)c2ccccc2-3)cc1` gave Mm-Cpn inhibitor inactive, PLK1 PBD inh inconclusive, VDR inhibitor 3.5µM, CCT modulator inactive, G9a inh inconclusive, Sfp PPTase inh 50µM, VDR confirm 1.5, VDR FP fluor 4µM, VDR bla inconclusive and VDR viability 5.6µM.
Screening COc1ccc(Cl)cc1NC(=O)CSc1nccn1Cc1ccco1 returned VDR inhibitor inactive and G9a inh inconclusive.
Cc1oc2c(c1C(=O)c1ccc(Cl)cc1)C(=O)C(=O)c1ccccc1-2 was read as Mm-Cpn inhibitor inactive, PLK1 PBD inh inconclusive, VDR inhibitor inconclusive, CCT modulator inactive, G9a inh inconclusive, Sfp PPTase inh inconclusive, VDR confirm 3.5, VDR FP fluor 3.5µM, VDR bla 2.9µM and VDR viability 3.8µM.
For O=C1OC2(CCCCC2)OC(=O)C1=CNc1nc2ccccc2s1 the results were Mm-Cpn inhibitor inactive, PLK1 PBD inh inactive, VDR inhibitor inactive, CCT modulator inactive, G9a inh inconclusive and Sfp PPTase inh inactive.
`CC(C)(C)c1ccc(-n2nc(C#N)c(Cl)cc2=O)cc1` gave Mm-Cpn inhibitor inactive, PLK1 PBD inh inconclusive, VDR inhibitor inconclusive, CCT modulator inactive, G9a inh inconclusive, Sfp PPTase inh inactive, VDR confirm 7.9, VDR FP fluor 8.9µM, VDR bla 2.6µM and VDR viability inconclusive.
C=CCOc1cccc(C(=O)/C=C2/C(=O)Nc3ccccc32)c1 was read as Mm-Cpn inhibitor inactive, PLK1 PBD inh inconclusive, VDR inhibitor inconclusive, CCT modulator inactive, G9a inh inconclusive, Sfp PPTase inh 56µM, VDR confirm 8.4, VDR FP fluor 8.9µM, VDR bla inconclusive and VDR viability inconclusive.
